# According to the supplement of paper PMC10849652:
# About 7,900 targets were measured; listed, in parts, are those with a hit and a random draw of the rest. About 0.6% of all pairs of compound and target were hits. Values without a mark were called inactive.
# Key:
# Test in all cases: log2 fold change, soluble protein after heating vs DMSO (PISA); higher = thermal stabilisation; K562 cells, 10 uM, 30 min; active = over 0.2 and 3.5 SD of the protein, either way, in both replicates (recomputed)
# [1] = compound: CS(=O)(=O)c1ccc(-c2cnc(N)c(C(=O)Nc3ccccc3)n2)cc1
# Method in brief: (§1)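 Soluble protein was quantified by TMTpro 16plex LC-MS/MS after channel sums were equalised. It was obtained as the supernatant after 21,000xg for 90 min from pooled aliquots of K562 cells (2×10^6 cells/mL, 10 μM compound, 30 min) heated for 3 min across 48°C-58°C and extracted in PBS with 0.5% NP-40 at 4°C. Thermal stability values are relative to control samples and come from duplicates. They are given as log2 fold changes.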
# crizotinib = compound: C[C@@H](Oc1cc(-c2cnn(C3CCNCC3)c2)cnc1N)c1c(Cl)ccc(F)c1Cl [crizotinib]
# Method in brief: as §1
# [2] = compound: C[C@@H]1COCCN1C2=NC(=NC(=C2)C3(CC3)S(=O)(=O)C)C4=C5C=CNC5=CC=C4
# Method in brief: as §1
# [3] = compound: C[C@H](C1=CC=C(C=C1)C(=O)NC2=C3C=CNC3=NC=C2)N
# Method in brief: as §1
# duvelisib = compound: C[C@H](Nc1ncnc2nc[nH]c12)c1cc2cccc(Cl)c2c(=O)n1-c1ccccc1 [duvelisib]
# Method in brief: as §1
# gandotinib = compound: Cc1cc(Nc2cc(CN3CCOCC3)c3nc(C)c(Cc4ccc(Cl)cc4F)n3n2)n[nH]1 [gandotinib]
# Method in brief: as §1
# tozasertib = compound: Cc1cc(Nc2cc(N3CCN(C)CC3)nc(Sc3ccc(NC(=O)C4CC4)cc3)n2)n[nH]1 [tozasertib]
# Method in brief: as §1
# [4] = compound: Cc1cc(SCc2sc(-c3ccc(C(F)(F)F)cc3)nc2C)ccc1OCC(=O)O
# Method in brief: as §1
# doramapimod = compound: Cc1ccc(-n2nc(C(C)(C)C)cc2NC(=O)Nc2ccc(OCCN3CCOCC3)c3ccccc23)cc1 [doramapimod]
# Method in brief: as §1
# ispinesib = compound: Cc1ccc(C(=O)N(CCCN)[C@@H](c2nc3cc(Cl)ccc3c(=O)n2Cc2ccccc2)C(C)C)cc1 [ispinesib]
# Method in brief: as §1
# bafetinib = compound: Cc1ccc(NC(=O)c2ccc(CN3CC[C@H](N(C)C)C3)c(C(F)(F)F)c2)cc1Nc1nccc(-c2cncnc2)n1 [bafetinib]
# Method in brief: as §1
# [5] = compound: Cc1cccc(CC(=O)N2CCc3c2ccc(-c2cn(C)c4ncnc(N)c24)c3F)n1
# Method in brief: as §1
# nilotinib = compound: Cc1cn(-c2cc(NC(=O)c3ccc(C)c(Nc4nccc(-c5cccnc5)n4)c3)cc(C(F)(F)F)c2)cn1 [nilotinib]
# Method in brief: as §1
# [6] = compound: Cc1nc(Nc2n[nH]c3c2CN(C(=O)N[C@H](CN(C)C)c2ccccc2)C3(C)C)c2sccc2n1
# Method in brief: as §1
# dasatinib = compound: Cc1nc(Nc2ncc(C(=O)Nc3c(C)cccc3Cl)s2)cc(N2CCN(CCO)CC2)n1 [dasatinib]
# Method in brief: as §1
# [7] = compound: Cc1ncc(-c2ccnc(Nc3ccc(S(C)(=O)=O)cc3)n2)n1C(C)C
# Method in brief: as §1
# [8] = compound: Cn1cc(-c2ccc3c(c2)CCN3C(=O)Cc2cccc(C(F)(F)F)c2)c2c(N)ncnc21
# Method in brief: as §1
# [9] = compound: Cn1cc(-c2ccc3nnc(C(F)(F)c4ccc5ncccc5c4)n3n2)cn1
# Method in brief: as §1
# tipifarnib = compound: Cn1cncc1[C@@](N)(c1ccc(Cl)cc1)c1ccc2c(c1)c(-c1cccc(Cl)c1)cc(=O)n2C [tipifarnib]
# Method in brief: as §1
# mubritinib = compound: FC(F)(F)c1ccc(/C=C/c2nc(COc3ccc(CCCCn4ccnn4)cc3)co2)cc1 [mubritinib]
# Method in brief: as §1
# UniProt Q12906, sequence (Q12906 whole entry, looked up): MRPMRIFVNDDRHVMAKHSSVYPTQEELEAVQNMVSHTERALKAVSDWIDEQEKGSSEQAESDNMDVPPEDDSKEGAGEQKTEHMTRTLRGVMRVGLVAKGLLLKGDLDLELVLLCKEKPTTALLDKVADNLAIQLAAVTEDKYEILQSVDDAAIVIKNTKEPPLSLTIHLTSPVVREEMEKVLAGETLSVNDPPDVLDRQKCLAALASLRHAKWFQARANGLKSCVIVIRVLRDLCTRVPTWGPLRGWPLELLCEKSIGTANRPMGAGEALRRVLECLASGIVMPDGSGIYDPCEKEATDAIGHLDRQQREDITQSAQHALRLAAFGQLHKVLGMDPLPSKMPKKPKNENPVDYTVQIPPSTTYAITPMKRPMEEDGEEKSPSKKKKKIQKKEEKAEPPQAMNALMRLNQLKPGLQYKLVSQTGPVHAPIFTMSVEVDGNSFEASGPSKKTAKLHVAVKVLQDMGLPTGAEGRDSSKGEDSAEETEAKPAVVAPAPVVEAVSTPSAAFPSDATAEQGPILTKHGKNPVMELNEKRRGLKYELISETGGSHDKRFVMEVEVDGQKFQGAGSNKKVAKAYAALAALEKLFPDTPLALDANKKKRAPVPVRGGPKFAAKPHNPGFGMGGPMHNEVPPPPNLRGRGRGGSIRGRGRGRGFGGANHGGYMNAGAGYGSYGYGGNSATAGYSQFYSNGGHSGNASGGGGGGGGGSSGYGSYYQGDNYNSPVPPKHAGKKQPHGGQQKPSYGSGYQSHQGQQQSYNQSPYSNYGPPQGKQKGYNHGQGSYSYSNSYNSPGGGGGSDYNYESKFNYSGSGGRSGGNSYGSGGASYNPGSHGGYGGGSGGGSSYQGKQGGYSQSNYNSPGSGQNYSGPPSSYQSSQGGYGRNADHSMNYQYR
# UniProt Q03252, sequence (Q03252 whole entry, looked up): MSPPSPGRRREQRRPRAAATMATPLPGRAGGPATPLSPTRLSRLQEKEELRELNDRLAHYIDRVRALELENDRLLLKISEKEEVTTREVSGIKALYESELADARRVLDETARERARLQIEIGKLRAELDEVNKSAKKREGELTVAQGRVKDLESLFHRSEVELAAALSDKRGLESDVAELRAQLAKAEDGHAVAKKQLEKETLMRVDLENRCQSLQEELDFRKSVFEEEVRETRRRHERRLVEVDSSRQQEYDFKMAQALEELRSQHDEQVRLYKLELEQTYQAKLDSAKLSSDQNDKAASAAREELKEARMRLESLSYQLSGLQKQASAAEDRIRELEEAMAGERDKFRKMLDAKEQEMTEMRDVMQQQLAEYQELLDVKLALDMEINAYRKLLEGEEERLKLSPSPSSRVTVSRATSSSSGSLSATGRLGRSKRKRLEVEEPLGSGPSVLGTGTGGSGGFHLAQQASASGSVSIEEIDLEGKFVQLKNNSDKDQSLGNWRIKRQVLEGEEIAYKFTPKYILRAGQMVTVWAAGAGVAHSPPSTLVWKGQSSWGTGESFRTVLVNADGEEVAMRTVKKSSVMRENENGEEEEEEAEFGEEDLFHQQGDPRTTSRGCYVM
# UniProt Q9Y383, sequence (Q9Y383 whole entry, looked up): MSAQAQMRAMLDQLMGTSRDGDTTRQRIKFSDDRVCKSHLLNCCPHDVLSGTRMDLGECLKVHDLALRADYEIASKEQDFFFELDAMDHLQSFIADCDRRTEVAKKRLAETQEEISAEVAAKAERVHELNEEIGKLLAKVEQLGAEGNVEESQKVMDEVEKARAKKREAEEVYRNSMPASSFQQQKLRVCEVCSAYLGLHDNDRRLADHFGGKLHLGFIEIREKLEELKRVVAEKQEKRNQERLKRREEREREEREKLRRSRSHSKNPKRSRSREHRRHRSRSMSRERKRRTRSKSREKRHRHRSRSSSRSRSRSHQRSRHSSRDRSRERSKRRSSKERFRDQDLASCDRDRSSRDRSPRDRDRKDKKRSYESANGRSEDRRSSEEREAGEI
# UniProt P13473, sequence (P13473 whole entry, looked up): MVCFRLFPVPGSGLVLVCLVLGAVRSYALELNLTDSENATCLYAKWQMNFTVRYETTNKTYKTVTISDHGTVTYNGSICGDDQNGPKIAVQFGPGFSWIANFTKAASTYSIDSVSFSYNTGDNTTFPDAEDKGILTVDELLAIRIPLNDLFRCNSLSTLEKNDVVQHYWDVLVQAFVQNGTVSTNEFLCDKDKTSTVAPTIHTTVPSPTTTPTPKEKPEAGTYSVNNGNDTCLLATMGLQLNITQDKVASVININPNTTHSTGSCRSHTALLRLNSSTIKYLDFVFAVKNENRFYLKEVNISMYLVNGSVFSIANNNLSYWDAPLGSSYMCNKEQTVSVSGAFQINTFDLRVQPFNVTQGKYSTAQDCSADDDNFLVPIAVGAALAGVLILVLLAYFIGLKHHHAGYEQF
# UniProt Q9Y2X0, sequence (Q9Y2X0 whole entry, looked up): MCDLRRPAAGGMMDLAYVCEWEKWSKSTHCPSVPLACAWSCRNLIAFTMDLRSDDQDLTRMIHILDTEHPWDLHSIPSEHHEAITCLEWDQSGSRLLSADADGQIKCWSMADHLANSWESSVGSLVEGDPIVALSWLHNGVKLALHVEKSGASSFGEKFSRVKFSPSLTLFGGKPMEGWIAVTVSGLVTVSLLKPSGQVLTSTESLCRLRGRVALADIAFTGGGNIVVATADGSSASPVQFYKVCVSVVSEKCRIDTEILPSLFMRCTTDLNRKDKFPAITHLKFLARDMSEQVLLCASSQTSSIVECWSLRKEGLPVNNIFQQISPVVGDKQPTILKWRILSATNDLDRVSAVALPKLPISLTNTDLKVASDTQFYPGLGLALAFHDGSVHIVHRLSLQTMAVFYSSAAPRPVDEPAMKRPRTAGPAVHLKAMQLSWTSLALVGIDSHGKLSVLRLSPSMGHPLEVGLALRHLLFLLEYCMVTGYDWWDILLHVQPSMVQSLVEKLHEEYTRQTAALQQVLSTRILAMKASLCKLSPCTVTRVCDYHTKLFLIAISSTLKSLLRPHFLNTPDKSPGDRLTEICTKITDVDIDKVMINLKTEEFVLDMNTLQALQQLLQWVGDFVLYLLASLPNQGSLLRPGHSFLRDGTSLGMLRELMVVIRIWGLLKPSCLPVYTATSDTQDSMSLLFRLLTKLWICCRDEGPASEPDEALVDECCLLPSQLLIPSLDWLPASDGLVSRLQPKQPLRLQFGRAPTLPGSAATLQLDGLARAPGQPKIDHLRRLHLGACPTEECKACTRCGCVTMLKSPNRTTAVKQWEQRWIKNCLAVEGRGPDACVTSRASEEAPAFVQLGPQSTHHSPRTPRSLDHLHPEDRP
# UniProt Q9Y6R4, sequence (Q9Y6R4 whole entry, looked up): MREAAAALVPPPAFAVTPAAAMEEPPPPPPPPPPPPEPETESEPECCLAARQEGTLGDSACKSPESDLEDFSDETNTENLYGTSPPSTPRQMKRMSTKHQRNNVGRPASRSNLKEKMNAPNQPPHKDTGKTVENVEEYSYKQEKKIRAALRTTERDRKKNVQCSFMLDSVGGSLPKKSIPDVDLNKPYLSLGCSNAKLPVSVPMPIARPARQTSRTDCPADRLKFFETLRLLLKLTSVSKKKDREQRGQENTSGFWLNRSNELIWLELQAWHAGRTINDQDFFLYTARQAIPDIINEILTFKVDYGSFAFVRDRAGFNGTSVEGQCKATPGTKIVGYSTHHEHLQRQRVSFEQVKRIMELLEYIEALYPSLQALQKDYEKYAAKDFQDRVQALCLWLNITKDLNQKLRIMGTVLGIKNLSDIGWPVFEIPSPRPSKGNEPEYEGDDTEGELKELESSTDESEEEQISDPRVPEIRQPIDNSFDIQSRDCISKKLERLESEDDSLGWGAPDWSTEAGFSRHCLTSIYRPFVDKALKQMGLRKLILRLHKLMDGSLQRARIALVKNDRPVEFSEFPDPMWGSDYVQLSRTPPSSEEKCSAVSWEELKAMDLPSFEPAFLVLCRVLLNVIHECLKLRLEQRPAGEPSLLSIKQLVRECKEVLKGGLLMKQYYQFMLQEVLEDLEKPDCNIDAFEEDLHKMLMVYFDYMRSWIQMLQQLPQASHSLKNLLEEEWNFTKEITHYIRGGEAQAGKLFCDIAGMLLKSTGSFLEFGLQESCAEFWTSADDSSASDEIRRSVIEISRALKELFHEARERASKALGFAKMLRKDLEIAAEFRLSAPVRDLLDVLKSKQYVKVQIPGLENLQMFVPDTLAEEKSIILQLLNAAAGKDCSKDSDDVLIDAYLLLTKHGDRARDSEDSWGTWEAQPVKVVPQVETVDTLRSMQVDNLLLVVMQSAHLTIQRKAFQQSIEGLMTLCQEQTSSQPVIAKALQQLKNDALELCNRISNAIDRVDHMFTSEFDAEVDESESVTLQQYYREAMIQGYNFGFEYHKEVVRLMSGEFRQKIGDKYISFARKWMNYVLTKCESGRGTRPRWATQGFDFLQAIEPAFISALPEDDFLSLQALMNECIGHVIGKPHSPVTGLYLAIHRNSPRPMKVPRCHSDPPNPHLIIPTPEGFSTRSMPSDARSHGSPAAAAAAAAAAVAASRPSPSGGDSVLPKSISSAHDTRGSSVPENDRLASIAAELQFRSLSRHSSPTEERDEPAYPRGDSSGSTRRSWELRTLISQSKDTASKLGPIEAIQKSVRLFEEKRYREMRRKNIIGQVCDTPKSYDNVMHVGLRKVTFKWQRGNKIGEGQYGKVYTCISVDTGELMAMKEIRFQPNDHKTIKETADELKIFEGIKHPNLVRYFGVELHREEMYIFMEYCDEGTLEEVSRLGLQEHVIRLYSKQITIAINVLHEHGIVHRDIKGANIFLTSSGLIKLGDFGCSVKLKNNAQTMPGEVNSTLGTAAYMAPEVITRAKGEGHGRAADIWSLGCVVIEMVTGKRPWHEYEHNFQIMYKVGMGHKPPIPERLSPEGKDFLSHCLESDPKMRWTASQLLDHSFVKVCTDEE
# UniProt P14174, sequence (P14174 whole entry, looked up): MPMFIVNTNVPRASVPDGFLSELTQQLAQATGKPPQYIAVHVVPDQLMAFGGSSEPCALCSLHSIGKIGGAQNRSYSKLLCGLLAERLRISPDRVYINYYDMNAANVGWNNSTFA
Target,log2 fold change [1],log2 fold change (crizotinib),log2 fold change [2],log2 fold change [3],log2 fold change (duvelisib),log2 fold change (gandotinib),log2 fold change (tozasertib),log2 fold change [4],log2 fold change (doramapimod),log2 fold change (ispinesib),log2 fold change (bafetinib),log2 fold change [5],log2 fold change (nilotinib),log2 fold change [6],log2 fold change (dasatinib),log2 fold change [7],log2 fold change [8],log2 fold change [9],log2 fold change (tipifarnib),log2 fold change (mubritinib)
LAMP2 (UniProt P13473),0.055,0.043,0.006,-0.051,0.072,-0.104,0.015,-0.062,-0.039,-0.001,-0.124,-0.051,0.002,-0.014,0.017,0.014,0.048,0.035,0.14,0.017
MIF (UniProt P14174),-0.027,0.025,0.111,-0.048,0.197,0.079,-0.019,-0.025,-0.019,0.055,0.012,0.034,0.088,0,0.052,-0.052,0.067,0.076,-0.029,0.021
ILF3 isoform 7 (UniProt Q12906),-0.159,-0.074,-0.181,0.286,-0.092,0.1,0.039,-0.001,0.118,0.034,0.082,-0.028,-0.02,0.244,0.155,0.297,-0.179,-0.089,0.057,-0.031
LUC7L2 (UniProt Q9Y383),-0.083,0.02,0.053,-0.439 (active),-0.002,0.031,0.065,0.03,-0.03,0.111,0.035,0.002,0.059,-2.75 (active),-0.01,-0.007,-0.033,-0.059,0.049,-0.07
MED16 (UniProt Q9Y2X0),-0.04,-0.072,-0.071,0.06,-0.053,-0.098,-0.096,0.063,0.08,-0.097,0.018,-0.009,-0.014,-0.092,0.141,-0.287,-0.144,0.009,-0.029,0.024
MAP3K4 isoform 2 (UniProt Q9Y6R4),0.012,-0.256 (active),0.042,-0.017,0.02,-0.054,0.026,0,0.02,0.021,-0.059,-0.095,0.008,0.221 (active),0.534 (active),0.027,-0.031,0.021,-0.032,0.016
MDC1 (UniProt Q14676),-0.053,-0.109,0.041,0.107,-0.057,0.423,-0.154,-0.031,0.178,-0.217,-0.1,-0.269,0.037,0.02,0.398,-0.191,-0.031,-0.043,0.058,-0.038
LMNB2 (UniProt Q03252),0.007,0.039,0.179,0.079,0.072,-0.003,0.03,0.033,0.019,0.016,-0.067,-0.078,0.022,-0.077,0.101,-0.158,0.015,-0.007,0.166,-0.043
